From PubChem BioAssay
Tb PYK inh: qHTS of Trypanosoma Brucei Inhibitors; pyruvate kinase (Trypanosoma brucei), Q57TT1; TbPYK enzyme, Kinase-Glo Plus ATP luminescence, 45 min; Potency, µM (series often up to 76.8 µM), most hits filed as inhibitors; 410,000 tested, 0.12% active; further: nearly all actives have a fitted effect of over 50% in size
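Readout: single end-point luminescence (Kinase-Glo Plus, 10 min). Reaction conditions were TbPYK/substrate plus 130 uM ADP, 45 min at RT, pH 7.2 TEA buffer. No-enzyme wells served as controls, and data were normalized before concentration-response fitting.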
CHX counter: Cycloheximide Counterscreen for Small Molecule Inhibitors of Shiga Toxin; 300,000 tested, 12% active; AID 2314, 2010; max response, %; cell reporter, cycloheximide protein synthesis inhibition counterscreen; in the data active means max response mostly above about 13%, no sharp cut-off; inactive means mostly below about 14%; further: read at 38.3 µM for the half of the compounds with a filed dose
NS1 function inh: qHTS Assay for Inhibitors of Influenza NS1 Protein Function. Potency, µM (highest dose often 46.1 µM). 270,000 tested, 0.4% active. AID 2326, 2010; calls by dose curve; further: actives are rising curves; nearly all actives have a fitted effect of over 50% in size
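In this qHTS, NS1 from influenza A is expressed in budding yeast, where it slows growth. Cells are switched from glucose to 2% galactose medium (pH 6.0, -URA), treated with compound, and growth recovery is read at OD600.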
SARS PLpro yeast: qHTS of Yeast-based Assay for SARS-CoV PLP. S. cerevisiae expressing SARS-CoV PLpro, growth rescue. Potency, µM (highest dose often 32.9 µM), usual class: activators. 330,000 tested, 0.19% active; calls by dose curve; further: nearly all actives have a fitted effect of over 55% in size
LmPK inhibitor: qHTS Assay for Inhibitors of Leishmania Mexicana Pyruvate Kinase (LmPK). Q27686. purified LmPK, Kinase-Glo ATP luminescence, 1 h. Potency, µM (titrated, usually from 57.5 µM), actives largely listed as inhibitors. 290,000 tested, 0.37% active. AID 1721, 2009
Target sequence (Q27686 whole entry, looked up): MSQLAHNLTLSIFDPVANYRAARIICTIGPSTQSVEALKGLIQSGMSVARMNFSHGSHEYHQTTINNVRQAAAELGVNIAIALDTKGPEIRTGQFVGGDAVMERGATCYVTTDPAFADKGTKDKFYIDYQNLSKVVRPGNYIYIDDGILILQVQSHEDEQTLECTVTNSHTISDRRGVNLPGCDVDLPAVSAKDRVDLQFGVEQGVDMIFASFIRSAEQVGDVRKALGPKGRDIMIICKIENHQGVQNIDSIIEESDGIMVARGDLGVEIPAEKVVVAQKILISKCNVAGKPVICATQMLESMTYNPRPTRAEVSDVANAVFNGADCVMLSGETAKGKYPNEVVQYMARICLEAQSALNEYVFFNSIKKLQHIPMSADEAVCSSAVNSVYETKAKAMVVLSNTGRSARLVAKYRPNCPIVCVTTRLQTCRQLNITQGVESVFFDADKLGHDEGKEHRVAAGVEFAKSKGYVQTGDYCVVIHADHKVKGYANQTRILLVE
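Screened at intermediate enzyme activity to detect both inhibitors and activators: LmPK at 0.1 nM, with a 0.5 nM enzyme column as activation reference. PEP 0.5 mM, ADP 0.1 mM; ATP detected by luminescence after 1 h.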
Shiga inhibitor: A qHTS for Small Molecule Inhibitors of Shiga Toxin; AID 2315, 2010; Vero cells, Shiga toxin protein synthesis inhibition reporter; 290,000 tested, 9.2% active; inhibition, % at 38.7 µM; in the data active means inhibition mostly above about 28%, no sharp cut-off; inactive means mostly below about 43%
Each line names hits and unclear results; the compound was inactive in the other large screens. Shown is part of a subset that was picked to be rich in hits. Unless noted, the call rests on the fitted dose curve; in most records, active means well fitted curve in the direction sought with a large enough effect; inconclusive means small, poorly fitted or top-dose-only effect, or another doubt; inactive means no such curve, though single readings can be large; an effect the other way counts as inactive or inconclusive.

Oc1oc(-c2ccc(Br)cc2)nc1/C=N/c1ccccn1	CHX counter 54, Shiga inhibitor 120 (no result: NS1 function inh)
COc1cc(C(C)=O)ccc1OC(=O)N(C)c1ccccc1	none
Cc1cc(NC(=O)COC(=O)c2ccc(Cl)cc2)no1	none (no result: CHX counter, NS1 function inh, SARS PLpro yeast, LmPK inhibitor, Shiga inhibitor)
CCOC(=O)c1sc(Nc2nc3ccc(OC)cc3s2)cc1C	CHX counter 41.2, Shiga inhibitor 73.8
Cn1c(=O)[nH]c(=O)c2c1nc(Br)n2C/C=N/NC(=O)c1ccccc1	CHX counter 39, Shiga inhibitor 55
COc1cc(/C=N/NS(=O)(=O)c2ccc3ccccc3c2)ccc1OCc1ccc(C(=O)O)cc1	CHX counter 63, Shiga inhibitor 119
O=C(Nc1cccc(Cl)c1)c1cc(-c2ccccc2)on1	none (no result: CHX counter, NS1 function inh, SARS PLpro yeast, LmPK inhibitor, Shiga inhibitor)
CN(C)c1ccc(NC(=O)c2ccc3c(c2)nnn3C)cc1	CHX counter 18, Shiga inhibitor 46
O=C(COC(=O)c1ccco1)NCc1ccc(Cl)cc1Cl	none (no result: CHX counter, NS1 function inh, LmPK inhibitor, Shiga inhibitor)
O=C(CNC(=O)c1cccs1)c1ccc([N+](=O)[O-])cc1	CHX counter 23.1, Shiga inhibitor 91.8
Cc1cnc(NC(=O)CCc2ccccc2)s1	CHX counter 24.6 (no result: Shiga inhibitor)
O=C(Nc1ccc(S(=O)(=O)N2CCOCC2)cc1)c1ccc([N+](=O)[O-])o1	CHX counter 19, Shiga inhibitor 61
CS(=O)(=O)c1ccc2nc(NC(=O)c3cccs3)sc2c1	LmPK inhibitor 16µM
CCC(=O)Nc1nnc(C)s1	none
CCCc1cc(C(=O)Nc2cc(C)on2)no1	CHX counter 13
CC(C)CCNC(=O)C1(O)c2ccccc2NC(=O)N1c1ccc(Cl)cc1 (configuration not stated)	CHX counter 10
COc1ccc(OC)c(NC(=O)COCc2cc(-c3ccc(F)cc3)on2)c1	none (no result: CHX counter, NS1 function inh, SARS PLpro yeast, LmPK inhibitor, Shiga inhibitor)
CC(C)(C)n1nnnc1C1c2ccccc2C(=O)N1CCc1c[nH]c2ccccc12 (configuration not stated)	none (no result: CHX counter, NS1 function inh, SARS PLpro yeast, LmPK inhibitor, Shiga inhibitor)
O=C(Nc1c(Cl)cccc1Cl)c1cc(-c2ccco2)on1	none
N/C(=N\OC(=O)C1CCCCC1)c1ccc(Cl)cc1	CHX counter 28 (no result: SARS PLpro yeast)
CCOc1ccccc1O[C@@H](c1ccccc1)[C@@H]1CNCCO1	none (no result: CHX counter, NS1 function inh, SARS PLpro yeast, LmPK inhibitor, Shiga inhibitor)
COc1ccc(-c2nn(-c3ccccc3)cc2C(=O)N2CCOCC2)cc1	none
COc1ccc(-c2csc(=Nc3ccccc3)n2CCO)cc1	CHX counter 16, Shiga inhibitor 41
CCC(=O)Nc1cccc(NC(=O)CSc2nc3c(c(=O)n(C)c(=O)n3C)n2C)c1	none
CC(C)(C)C(=O)Nc1ccc(-c2csnn2)cc1	CHX counter 50, Shiga inhibitor 44
CC(C)(C)c1ccc(N=C2SCC(=O)N2Cc2cccs2)cc1	CHX counter 47, Shiga inhibitor 50
O=C(/C=C/c1ccc(OC2CSC2)cc1)c1ccccc1	Tb PYK inh inconclusive, CHX counter 47, LmPK inhibitor 25µM, Shiga inhibitor 125
N/C(=N\OC(=O)CCCOc1ccccc1)c1ccncc1	none (no result: NS1 function inh)
CC(OC(=O)CCCC(=O)Nc1ccccc1)C(=O)c1ccccc1 (configuration not stated)	none
O=C1CC(=Nc2ccc([N+](=O)[O-])cc2)NN1c1c(Cl)cc(Cl)cc1Cl	none (no result: CHX counter, NS1 function inh, SARS PLpro yeast, LmPK inhibitor, Shiga inhibitor)
Cc1nnc(NC(=O)c2ccccc2-c2ccccc2C(=O)O)s1	none
COc1ccccc1C(=O)NCC(=O)OC(C)C(=O)N1CCOCC1 (configuration not stated)	none (no result: CHX counter, NS1 function inh, LmPK inhibitor, Shiga inhibitor)
Cc1cccc(/C=N\Nc2nnc(-c3ccccc3)c(=O)[nH]2)c1	none
CCOC(=O)c1sc2nc3c(cc2c1N)COC(C)(CC)C3 (configuration not stated)	CHX counter 41.3, NS1 function inh inconclusive (no result: Tb PYK inh)
COC(=O)CSc1nc(N)c2c3c(sc2n1)CCCC3	CHX counter 16
CN1C(=O)C2(NC(=O)c3ccccc3N2C)c2ccccc21 (configuration not stated)	none
CN(CCCC1CCCC1)C(=O)c1cc(COc2c(F)cccc2F)on1	none
Cc1ccc(C)c(NC(=O)c2cc(S(=O)(=O)N3CCCc4ccccc43)ccc2F)c1	none (no result: CHX counter, NS1 function inh, SARS PLpro yeast, LmPK inhibitor, Shiga inhibitor)
Nc1nc(CCOc2ccc(F)cc2)cs1	CHX counter 33, Shiga inhibitor 154 (no result: NS1 function inh)
